Data published in PubChem BioAssay.
Activity calls are given as the source filed them.

Tests used:
[1] = binders of probe aFSTL3 on microarray, primary screen, stem cell growth factor project, biochemical, small-molecule microarray, fluorescence 635/667 (AID 1064); conditions: higher = more signal;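 further: measures binding of the biotinylated anti-FSTL3 antibody to printed compounds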
[2] = binders from COS7 lysate, DM2A8 probe, primary screen, torsin A project, cell lysate, small-molecule microarray, fluorescence 635/667 (AID 1065); conditions: higher = more signal, COS7 lysate expressing mutant human TOR1A
[3] = binders of probe aFGF2 on microarray, primary screen, stem cell growth factor project, biochemical, small-molecule microarray, fluorescence 635/667 (AID 1067); conditions: higher = more signal;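 further: measures binding of biotinylated aFGF2 protein to printed compounds on slides; z-score merges feature fluorescence and signal-to-noise across triplicate slides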
[4] = binders of probe aFGF10 on microarray, primary screen, stem cell growth factor project, biochemical, small-molecule microarray, fluorescence 635/667 (AID 1071); conditions: higher = more signal;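 further: score merges 667 nm spot intensity and signal to noise from triplicate slides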
[5] = target: Neurogenic locus notch homolog protein 2 (Homo sapiens) (UniProt Q04721); assay: Notch2 binders on small-molecule microarrays, primary screen, biochemical, small-molecule microarray, 635 nm fluorescence, stem cell growth factors (AID 1073); conditions: Notch2 binding, higher = more signal
Chain of Neurogenic locus notch homolog protein 2 (Homo sapiens) (Q04721 whole entry, looked up, canonical isoform): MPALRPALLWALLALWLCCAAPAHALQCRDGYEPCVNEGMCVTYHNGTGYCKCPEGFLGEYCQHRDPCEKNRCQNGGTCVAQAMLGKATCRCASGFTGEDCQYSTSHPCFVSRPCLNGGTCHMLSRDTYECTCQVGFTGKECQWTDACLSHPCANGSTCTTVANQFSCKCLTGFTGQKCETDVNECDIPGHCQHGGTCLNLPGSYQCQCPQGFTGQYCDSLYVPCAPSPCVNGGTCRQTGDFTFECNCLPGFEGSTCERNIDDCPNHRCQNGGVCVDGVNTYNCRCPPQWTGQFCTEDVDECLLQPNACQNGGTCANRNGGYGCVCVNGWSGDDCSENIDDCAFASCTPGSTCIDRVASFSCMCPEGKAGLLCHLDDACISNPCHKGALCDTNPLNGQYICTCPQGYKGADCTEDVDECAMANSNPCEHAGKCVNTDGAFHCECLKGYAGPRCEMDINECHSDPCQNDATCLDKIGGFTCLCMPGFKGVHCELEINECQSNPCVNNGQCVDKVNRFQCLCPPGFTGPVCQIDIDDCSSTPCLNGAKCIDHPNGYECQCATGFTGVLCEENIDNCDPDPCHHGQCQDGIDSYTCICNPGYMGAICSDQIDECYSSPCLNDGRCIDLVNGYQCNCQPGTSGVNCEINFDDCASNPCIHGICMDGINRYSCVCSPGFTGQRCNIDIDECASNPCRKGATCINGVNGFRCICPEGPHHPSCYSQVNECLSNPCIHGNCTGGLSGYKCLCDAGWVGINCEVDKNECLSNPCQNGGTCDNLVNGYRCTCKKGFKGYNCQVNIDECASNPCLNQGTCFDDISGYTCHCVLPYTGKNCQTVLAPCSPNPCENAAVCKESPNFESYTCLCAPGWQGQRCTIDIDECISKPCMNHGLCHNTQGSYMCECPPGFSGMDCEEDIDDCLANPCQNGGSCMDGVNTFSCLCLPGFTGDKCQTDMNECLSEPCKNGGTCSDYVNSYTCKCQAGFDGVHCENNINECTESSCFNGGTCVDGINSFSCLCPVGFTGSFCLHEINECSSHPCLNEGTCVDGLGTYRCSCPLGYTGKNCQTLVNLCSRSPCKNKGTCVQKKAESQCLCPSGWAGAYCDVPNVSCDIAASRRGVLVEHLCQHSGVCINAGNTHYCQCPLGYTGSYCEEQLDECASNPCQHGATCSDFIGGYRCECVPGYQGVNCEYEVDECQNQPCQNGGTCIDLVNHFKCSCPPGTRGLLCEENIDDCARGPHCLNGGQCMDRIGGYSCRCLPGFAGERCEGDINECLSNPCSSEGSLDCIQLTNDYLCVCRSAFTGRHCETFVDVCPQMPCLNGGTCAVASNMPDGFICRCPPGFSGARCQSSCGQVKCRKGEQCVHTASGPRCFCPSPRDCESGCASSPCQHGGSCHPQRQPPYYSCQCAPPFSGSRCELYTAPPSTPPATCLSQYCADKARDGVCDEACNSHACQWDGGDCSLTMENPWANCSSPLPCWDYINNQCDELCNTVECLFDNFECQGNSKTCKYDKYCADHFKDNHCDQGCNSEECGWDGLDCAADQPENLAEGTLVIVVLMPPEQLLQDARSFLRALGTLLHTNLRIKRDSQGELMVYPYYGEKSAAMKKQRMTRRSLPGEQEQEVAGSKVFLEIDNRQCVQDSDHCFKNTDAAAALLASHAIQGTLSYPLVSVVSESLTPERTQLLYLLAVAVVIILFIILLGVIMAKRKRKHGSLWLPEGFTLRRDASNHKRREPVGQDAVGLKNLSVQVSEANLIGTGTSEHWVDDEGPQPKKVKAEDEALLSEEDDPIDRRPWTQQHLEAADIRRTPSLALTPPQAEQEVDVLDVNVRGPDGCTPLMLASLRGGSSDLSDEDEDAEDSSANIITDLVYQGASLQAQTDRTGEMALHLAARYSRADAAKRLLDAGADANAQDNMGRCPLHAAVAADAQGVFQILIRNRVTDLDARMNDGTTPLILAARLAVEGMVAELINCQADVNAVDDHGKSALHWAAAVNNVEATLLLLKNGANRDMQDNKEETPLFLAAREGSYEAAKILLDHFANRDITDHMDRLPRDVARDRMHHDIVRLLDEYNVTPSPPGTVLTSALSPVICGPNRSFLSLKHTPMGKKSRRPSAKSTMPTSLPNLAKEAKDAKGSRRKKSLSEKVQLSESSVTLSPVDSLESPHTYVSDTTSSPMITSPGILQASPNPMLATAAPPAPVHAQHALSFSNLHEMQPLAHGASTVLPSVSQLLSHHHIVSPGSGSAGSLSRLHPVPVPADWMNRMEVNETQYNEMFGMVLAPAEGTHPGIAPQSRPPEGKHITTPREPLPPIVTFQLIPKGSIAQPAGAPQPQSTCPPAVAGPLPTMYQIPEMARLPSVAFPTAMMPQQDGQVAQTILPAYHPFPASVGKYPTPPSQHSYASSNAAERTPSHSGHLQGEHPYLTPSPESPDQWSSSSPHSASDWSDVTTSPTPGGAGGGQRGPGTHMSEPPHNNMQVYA

[6] = target: Pro-neuregulin-1, membrane-bound isoform (Homo sapiens) (UniProt Q02297); assay: NRG1 binders on small-molecule microarrays, primary screen, psychiatric disease protein project, biochemical, small-molecule microarray, fluorescence 635/667 (AID 1075); conditions: NRG1 binding, 635 nm fluorescence, higher = more signal;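 further: score combines 667 nm spot fluorescence with signal to noise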
Chain of Pro-neuregulin-1, membrane-bound isoform (Homo sapiens) (Q02297 whole entry, looked up, the tested form may be a part, canonical isoform): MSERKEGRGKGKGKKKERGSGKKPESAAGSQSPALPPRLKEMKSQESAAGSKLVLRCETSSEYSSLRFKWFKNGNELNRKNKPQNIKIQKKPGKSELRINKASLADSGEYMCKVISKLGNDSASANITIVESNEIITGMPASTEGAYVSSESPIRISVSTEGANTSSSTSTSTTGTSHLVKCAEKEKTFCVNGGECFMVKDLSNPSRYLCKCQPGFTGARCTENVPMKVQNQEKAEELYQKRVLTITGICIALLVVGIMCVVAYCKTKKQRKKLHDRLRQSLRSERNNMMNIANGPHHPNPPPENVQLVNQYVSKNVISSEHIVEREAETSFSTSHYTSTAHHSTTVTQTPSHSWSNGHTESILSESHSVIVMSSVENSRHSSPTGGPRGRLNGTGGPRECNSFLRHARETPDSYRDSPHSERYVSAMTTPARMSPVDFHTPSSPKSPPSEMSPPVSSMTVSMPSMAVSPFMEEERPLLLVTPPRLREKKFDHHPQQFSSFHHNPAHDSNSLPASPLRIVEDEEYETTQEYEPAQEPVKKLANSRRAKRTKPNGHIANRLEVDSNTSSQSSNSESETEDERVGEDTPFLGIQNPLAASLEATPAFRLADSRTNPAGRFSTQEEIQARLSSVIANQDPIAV

[7] = system: Neuregulin-1 EGF-like domain; assay: binders of neuregulin-1 EGF-like domain, primary screen, biochemical, small-molecule microarray, 635 nm fluorescence (AID 1081); conditions: small-molecule microarray binding, higher = more signal;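 further: binding of the protein to compounds printed on small-molecule microarray slides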
[8] = FRG1 promoter luciferase signal modulators, primary screen, FRG1 inhibition for FSHD, cell-based, C2C12 myotubes, firefly/Renilla luciferase, luminescence (AID 1084); conditions: higher = more signal, called active from +8 up or from −8 down
[9] = binders of probe aFST on microarray, primary screen, stem cell growth factor project, biochemical, small-molecule microarray, fluorescence 635/667 (AID 1086); conditions: higher = more signal;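 further: score merges 667 nm fluorescence with signal-to-noise of each printed compound spot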
[10] = binders of probe aHhip on microarray, primary screen, stem cell growth factor project, biochemical, small-molecule microarray, fluorescence 635/667 (AID 1087); conditions: higher = more signal;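 further: score merges spot fluorescence at 667nm with spot signal to noise ratio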
[11] = system: PRMT1 (protein arginine N-methyltransferase 1); assay: PRMT1 binders on small-molecule microarrays, primary screen, biochemical, small-molecule microarray, 635 nm fluorescence (AID 1088); conditions: small-molecule microarray binding, higher = more signal;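 further: binding of Prmt1 protein to compounds spotted on small-molecule microarray slides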
[12] = yeast growth modulation, basal conditions, primary screen, YJM789 clinical isolate, OD600, 24 h (AID 1089);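 further: growth of clinical yeast isolate S. cerevisiae YJM 789 seeded 1000 cells per well; test concentration not given here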; conditions: S. cerevisiae YJM789 growth, higher = more signal, called active from +8 up or from −8 down
[13] = fission yeast growth modulation, primary screen, strain 972, OD600, 24 h, no modulator (AID 1090);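 further: basal condition with compound alone and no growth modifier present; test concentration not given here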; conditions: S. pombe 972 growth, higher = more signal, called active from +8 up or from −8 down
[14] = S. cerevisiae growth modulation with rapamycin, primary screen, strain BY4716, OD600, 96 h (AID 1091); conditions: higher = more signal, called active from +8 up or from −8 down; further: test concentration not given here
[15] = target: Torsin-1A-interacting protein 2 (Homo sapiens) (UniProt Q8NFQ8); assay: LULL1 binders on small-molecule microarray, primary screen, cell lysate, human LULL1 lysate, 635/667 nm fluorescence (AID 1092); conditions: hLULL1 lysate binding, 635 nm fluorescence, higher = more signal;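 further: probe is lysate of COS7 cells overexpressing human LULL1; score merges per-feature 667 nm fluorescence with signal-to-noise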
Chain of Torsin-1A-interacting protein 2 (Homo sapiens) (Q8NFQ8 whole entry, looked up): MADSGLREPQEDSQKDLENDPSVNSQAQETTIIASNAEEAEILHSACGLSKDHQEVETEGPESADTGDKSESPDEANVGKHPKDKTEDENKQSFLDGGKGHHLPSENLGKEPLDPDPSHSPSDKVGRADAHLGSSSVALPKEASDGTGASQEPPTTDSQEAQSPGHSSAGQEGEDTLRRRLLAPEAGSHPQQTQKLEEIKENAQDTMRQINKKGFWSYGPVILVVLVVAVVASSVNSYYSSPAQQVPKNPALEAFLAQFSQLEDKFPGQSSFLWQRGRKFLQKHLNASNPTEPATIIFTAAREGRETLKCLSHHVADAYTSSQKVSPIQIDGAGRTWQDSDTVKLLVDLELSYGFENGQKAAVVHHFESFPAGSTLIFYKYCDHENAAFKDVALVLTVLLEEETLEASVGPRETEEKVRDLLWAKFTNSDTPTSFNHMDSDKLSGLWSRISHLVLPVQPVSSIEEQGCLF

[16] = E. coli growth modulation, two-sided OD650, primary screen, E. coli filamentation project, strain DRC41, 24 h (AID 1093); conditions: OD650, 24 h, higher = more signal, called active from +8 up or from −8 down;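 further: MC1000 strain lacking acrAB efflux and sulA so SOS filamentation is blocked; test concentration not given here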
[17] = small-molecule microarray binders of probe aLefty2, primary screen, biochemical, biotinylated probe, 635/667 nm fluorescence (AID 1094); conditions: higher = more signal;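 further: score merges spot fluorescence near 667 nm with spot signal-to-noise ratio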
[18] = system: Noggin (protein binding on small-molecule microarray); assay: Noggin binders on small-molecule microarray, primary screen, biochemical, 635/667 nm fluorescence (AID 1095); conditions: 635 nm fluorescence, higher = more signal;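 further: score merges 667 nm feature fluorescence with signal to noise over triplicate slides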
[19] = target: Neurogenic locus notch homolog protein 3 (Homo sapiens) (UniProt Q9UM47); assay: NOTCH3 binders on small-molecule microarray, primary screen, biochemical, 635/667 nm fluorescence (AID 1096); conditions: NOTCH3 binding, 635 nm fluorescence, higher = more signal
[20] = small-molecule microarray binders of probe aEGFR, primary screen, biochemical, biotinylated probe, 635/667 nm fluorescence (AID 1097); conditions: higher = more signal;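 further: probe is a biotinylated anti-EGFR antibody binding compounds printed on slides; score combines fluorescence near 667 nm and signal to noise of each spot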

| SMILES | composite z-score [1] | composite z-score [2] | composite z-score [3] | composite z-score [4] | composite z-score [5] | composite z-score [6] | composite z-score [7] | z-score [8] | composite z-score [9] | composite z-score [10] | composite z-score [11] | z-score [12] | z-score [13] | z-score [14] | composite z-score [15] | z-score [16] | composite z-score [17] | composite z-score [18] | composite z-score [19] | composite z-score [20] |
| --- | --- | --- | --- | --- | --- | --- | --- | --- | --- | --- | --- | --- | --- | --- | --- | --- | --- | --- | --- | --- |
| O=C1O[C@@H](c2ccccc2)[C@@H](c2ccccc2)N2[C@@H](c3ccc(OCCO)cc3)[C@]3(C(=O)Nc4ccc(C#CC5=CCCCC5)cc43)[C@@H](C(=O)Nc3nc4ccccc4s3)[C@H]12 | -0.574 | 0.0484 | -0.357 | 0.3 | 0.91 | 0.744 | 0.651 | 4.67 (inactive) | -1.06 | -1.07 | 1.56 | 2.22 (inactive) | 1.59 (inactive) | 1.57 (inactive) | 1.86 | -0.124 (inactive) | -0.673 | 1.11 | 1.02 | -0.0613 |
| COCCCNC(=O)[C@@]1(Cc2ccccc2I)c2ccccc2C(=O)N(Cc2ccccc2OC)[C@H]1c1ccc(CO)cc1 | 0.841 | 0.32 | 0.096 | 0.655 | -1.09 | 1.3 | 1.3 | -2.86 (inactive) | -0.523 | -0.195 | 1.56 | 0.634 (inactive) | 0.248 (inactive) | 1.07 (inactive) | 2.77 | 0.62 (inactive) | -0.142 | -1.22 | -0.625 | -0.331 |
| COc1ccc(C(=O)Nc2ccc(CN3C(=O)[C@]4(O[C@H](CC(=O)N(CCO)Cc5ccccc5)[C@@H]([Si](C)(C)c5ccc(OC)cc5)[C@@H]4C)c4ccccc43)cc2)cc1 | -0.284 | 1.22 | -0.0858 | 0.792 | 0.271 | 0.74 | 1.26 | -0.228 (inactive) | 0.276 | -0.0994 | 1.54 | 0.517 (inactive) | 1.03 (inactive) | 3.41 (inactive) | 2.03 | 1.6 (inactive) | -0.235 | 1.08 | 0.565 | -0.096 |
| CCCCCCc1nc(-c2ccc(OC)nc2)c(C)c2c1[Si](C(C)C)(C(C)C)OC2 | -0.314 | -0.0637 | -0.0502 | -0.234 | 0.0716 | -0.64 | -0.59 | 0.329 (inactive) | 0.0446 | -0.0994 | 0.319 | -0.0796 (inactive) | -0.329 (inactive) | 0.182 (inactive) | -0.627 | 0.836 (inactive) | 0.054 | 0.293 | 0.0448 | -0.131 |
| CC(C)(C)OC(=O)CC[C@]1(C(=O)N2CCOCC2)COC(c2ccc(OCCCO)cc2)=N1 | -0.77 | 0.667 | 0.0476 | 0.0767 | 0.498 | 1.6 | 1.32 | -0.462 (inactive) | 0.163 | -0.0275 | 0.786 | 1.04 (inactive) | 0.487 (inactive) | 0.911 (inactive) | 3.6 | 1.66 (inactive) | 0.0665 | -0.778 | -0.526 | 0.94 |
| COC(=O)C(CC#Cc1ccc2c(c1)[C@]1(C(=O)N2)[C@H](c2ccccc2OCCO)N2[C@H](c3ccccc3)[C@H](c3ccccc3)OC(=O)[C@H]2[C@@H]1C(=O)N1CCN(c2ncccn2)CC1)C(=O)OC | -0.35 | 0.474 | -0.0937 | 0.431 | 0.852 | 1.31 | 1.13 | -1.46 (inactive) | 0.255 | -0.11 | 1.51 | 2.61 (inactive) | 1.28 (inactive) | 6.83 (inactive) | 2.15 | 0.173 (inactive) | -0.107 | 1.71 | 1.09 | -0.0982 |
| CCOC(=O)C[C@H]1[C@H](OC(=O)Cc2ccc3c(c2)OCO3)[C@@H](NC(=O)CC(C)C)c2cc(OCCCO)ccc2N1C(=O)c1ccc2ccccc2n1 | -0.306 | 1.01 | 0.0435 | 0.43 | 0.834 | 1.01 | 0.518 | -3.21 (inactive) | 0.376 | -0.344 | 0.516 | -0.0651 (inactive) | -0.943 (inactive) | -0.0443 (inactive) | 0.452 | 0.431 (inactive) | -0.145 | 0.988 | 0.647 | -0.178 |
| COC(=O)[C@@]1(Cc2ccc(F)cc2)[C@H]2c3cc(C(=O)N(C)C)n(Cc4cccc5ccccc45)c3C[C@H]2CN1C(=O)c1ccccc1 | 1.84 | 1.71 | 0.398 | 1.16 | 0.77 | 1.13 | 1.33 | 0.255 (inactive) | 0.697 | 0.727 | -0.72 | 1.43 (inactive) | 1.54 (inactive) | 2.69 (inactive) | 4.03 | -1.15 (inactive) | 0.323 | -0.192 | -0.0287 | 0.0776 |
| C=C(C(=O)CC[C@@H](OC(=O)c1ccccc1-c1ccccc1C(=O)O)c1cccc(OCCO)c1)C(C)C | -0.308 | 2.23 | -0.0577 | 1.22 | 0.234 | 0.535 | -0.141 | 0.345 (inactive) | -0.156 | 0.154 | 1.46 | 0.433 (inactive) | -0.0072 (inactive) | -0.641 (inactive) | -0.104 | 0.355 (inactive) | -0.118 | 0.782 | 0.164 | -0.182 |
